Among the test systems are SNB-75 CNS; SNB-19 CNS; U251 CNS; PC-3 prostate; SK-MEL-5 melanoma; UACC-62 melanoma; LOX IMVI melanoma; SK-MEL-28 melanoma; SK-MEL-2 melanoma; EKVX NSCLC; SN12C renal; UO-31 renal; TK-10 renal; ACHN renal; CAKI-1 renal; A498 renal; CCRF-CEM leukemia; MOLT-4 leukemia; HT29 colon.
Holding throughout (assay): NCI-60 one-dose screen, 48 h (100 = growth as untreated, 0 = no growth, -100 = all killed)
Holding throughout (conditions): 10 µM unless noted

Each structure is given as a SMILES string. The panel holds about 83,000 compounds, 20% with a hit somewhere; the sample as a whole holds those more often.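 A percent growth of 40 corresponds to 60% growth inhibition; 0 means no net growth; -100 means all cells died. Active threshold: below 10.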 Values without a mark were called inactive. The source made the active and inactive calls.

Take `COC(=O)C1=C(C)NC(C)=C(C(=O)OCC(C)C)C1c1ccccc1[N+](=O)[O-]` (centres undefined): the growth was 68.6% in the experiment with SNB-75 CNS; 82.4% with SNB-19 CNS; 68.8% with U251 CNS; 35.8% in the experiment on PC-3 prostate; 38% with SK-MEL-5 melanoma; 48.7% with UACC-62 melanoma. In addition, the growth in the experiment on LOX IMVI melanoma is 42.4%; in the experiment with SK-MEL-28 melanoma it was 87.1%; in the experiment with SK-MEL-2 melanoma, 64.8%; with EKVX NSCLC, 58.3%; in the experiment on SN12C renal, 64.3%; with UO-31 renal, 28.3%. Also, the growth in the experiment with TK-10 renal was 80.7%; in the experiment with ACHN renal, 26.8%; in the experiment with CAKI-1 renal, 21.9%; in the experiment with A498 renal it was 50.4%; with CCRF-CEM leukemia, 7.1% (active); in the experiment with MOLT-4 leukemia, 43.6%.

Turning to `CCc1cccc(Sc2cc(C(=O)N3Cc4ccc(OCCN(C)C)cc4C3)ccc2O)c1`, the growth with HT29 colon is 103%; in the experiment with SNB-75 CNS, 121%; in the experiment on SNB-19 CNS, 71.2%; in the experiment on U251 CNS, 54.9%; in the experiment with PC-3 prostate it was 54.6%; with SK-MEL-5 melanoma, 26.5%. In addition, the growth in the experiment with UACC-62 melanoma was 66.5%; with LOX IMVI melanoma it was 46.7%; with SK-MEL-28 melanoma it was 90.8%; with SK-MEL-2 melanoma, 88.2%; in the experiment with EKVX NSCLC, 39.2%; in the experiment with SN12C renal, 63.9%. Moreover, the growth was 56.5% with UO-31 renal; 63.2% in the experiment with TK-10 renal; 58.2% in the experiment with ACHN renal; 83.5% in the experiment with CAKI-1 renal; 42.2% in the experiment with A498 renal; 29.2% in the experiment on CCRF-CEM leukemia.

As to `O=C1c2cccnc2C(=O)c2c1c(C(=O)OCCCN1CCCCC1)c1ccccn21`, the growth with HT29 colon is -24.2% (active); with SNB-75 CNS it was -88.7% (active); with SNB-19 CNS, -38.2% (active); in the experiment with U251 CNS, -31% (active); in the experiment on PC-3 prostate, -18.2% (active); in the experiment with SK-MEL-5 melanoma, -96.2% (active). Besides, the growth with UACC-62 melanoma is -51.2% (active); with LOX IMVI melanoma, -67.2% (active); in the experiment with SK-MEL-28 melanoma it was -20.3% (active); in the experiment with EKVX NSCLC it was -15.6% (active); in the experiment on SN12C renal, -57.6% (active); in the experiment with UO-31 renal, -19.5% (active). In addition, the growth in the experiment with TK-10 renal is -11.1% (active); with ACHN renal, -55.2% (active); in the experiment on CAKI-1 renal, -24% (active); with A498 renal, 11.1%; in the experiment with CCRF-CEM leukemia, -17% (active); with MOLT-4 leukemia it was -7.64% (active).

As to `CC[C@H](CC[C@@H](C)[C@H]1CC[C@H]2[C@@H]3CC[C@@H]4CC(=O)/C(=C\c5ccncc5)C[C@]4(C)[C@H]3CC[C@]12C)C(C)C`, the growth is 103% with HT29 colon; 99.4% in the experiment on SNB-75 CNS; 99.2% with SNB-19 CNS; 96.3% with U251 CNS; 92.6% in the experiment on PC-3 prostate; 100% in the experiment on SK-MEL-5 melanoma. Moreover, the growth was 94.5% with UACC-62 melanoma; 95.7% in the experiment on LOX IMVI melanoma; 107% in the experiment on SK-MEL-28 melanoma; 105% in the experiment on SK-MEL-2 melanoma; 99.6% in the experiment on EKVX NSCLC; 102% in the experiment with SN12C renal. Further, the growth in the experiment with UO-31 renal was 90.4%; in the experiment on TK-10 renal it was 107%; in the experiment with ACHN renal, 111%; with CAKI-1 renal it was 93.8%; in the experiment with A498 renal, 83%; with CCRF-CEM leukemia, 107%. Besides, the growth with MOLT-4 leukemia is 104%.

With `Cc1ccc(/C=C/C(=O)c2ccc(NC(=O)CSc3nc4c([nH]3)c(=O)n(C)c(=O)n4C)cc2)c(C)c1`, the growth was 53.3% with HT29 colon; 18.9% with SNB-75 CNS; 0.886% (active) with SNB-19 CNS; -67.5% (active) in the experiment on U251 CNS; 49.3% in the experiment on PC-3 prostate; 69.5% in the experiment on SK-MEL-5 melanoma. The growth was 69.5% in the experiment on UACC-62 melanoma; 39.1% with LOX IMVI melanoma; 62.2% in the experiment with SK-MEL-28 melanoma; 91.9% in the experiment on SK-MEL-2 melanoma; 78.1% in the experiment with EKVX NSCLC; 57.1% with SN12C renal. Further, the growth in the experiment on UO-31 renal was 70.4%; in the experiment with TK-10 renal it was 83.5%; with ACHN renal, 38.8%; in the experiment on CAKI-1 renal, 48.1%; in the experiment on A498 renal, 40.2%; in the experiment with CCRF-CEM leukemia, 65.3%. Besides, the growth in the experiment with MOLT-4 leukemia was 62.1%.

Regarding `CC(C)CCC[C@@H](C)C1CCC2C3CCC4=C/C(=N/OCCN(C)C)CC[C@]4(C)C3CC[C@@]21C` (some centres undefined), the growth in the experiment on SNB-75 CNS is 80.5%; in the experiment with SNB-19 CNS, 86.5%; with U251 CNS it was 79.2%; in the experiment with SK-MEL-5 melanoma, 99.3%; in the experiment on UACC-62 melanoma, 84.9%; with LOX IMVI melanoma, 57.8%. In addition, the growth in the experiment with SK-MEL-28 melanoma is 101%; in the experiment with SK-MEL-2 melanoma, 83.7%; with EKVX NSCLC it was 94.7%; with SN12C renal, 92.6%; in the experiment with UO-31 renal, 61.7%; in the experiment on TK-10 renal, 70.4%. For the same compound, the growth in the experiment with ACHN renal is 88.9%; in the experiment on CAKI-1 renal, 79.9%; in the experiment with A498 renal it was 80.8%; in the experiment with CCRF-CEM leukemia it was 26.6%; in the experiment with MOLT-4 leukemia, 49.2%.

Consider `COc1cc(Nc2c3ccc(Cl)cc3nc3ccc(OC)cc23)c2ncccc2c1`, for which the growth in the experiment with HT29 colon is 38.1%; with SNB-75 CNS it was 70.1%; with SNB-19 CNS, 66.6%; in the experiment with U251 CNS it was 31.5%; with PC-3 prostate, 38%; with SK-MEL-5 melanoma it was 33%. Besides, the growth with LOX IMVI melanoma was 29.3%; in the experiment on SK-MEL-28 melanoma, 50%; in the experiment on SK-MEL-2 melanoma it was 78.6%; with EKVX NSCLC, 39.2%; with SN12C renal it was 52.5%; in the experiment on UO-31 renal, 26.9%. For the same compound, the growth with TK-10 renal was 44.7%; in the experiment with ACHN renal, 31.2%; with CAKI-1 renal, 32.2%; in the experiment on A498 renal, 62.4%; with CCRF-CEM leukemia, 26.9%; with MOLT-4 leukemia, 39.3%.

For `COc1ccc(/C=C/C(=O)c2ccc(Nc3nc(Nc4ccc(F)cc4)nc(Nc4ccc(Cl)cc4)n3)cc2)cc1`, the growth is 94.1% in the experiment on HT29 colon; 95.6% in the experiment on SNB-75 CNS; 115% with SNB-19 CNS; 111% in the experiment on U251 CNS; 81.4% in the experiment with PC-3 prostate; 83.6% in the experiment with SK-MEL-5 melanoma. Moreover, the growth in the experiment with UACC-62 melanoma was 105%; in the experiment with LOX IMVI melanoma, 102%; in the experiment with SK-MEL-28 melanoma, 110%; in the experiment with SK-MEL-2 melanoma, 55.1%; with EKVX NSCLC, 86.2%; in the experiment on SN12C renal, 112%. In addition, the growth was 75.6% in the experiment with UO-31 renal; 137% in the experiment with TK-10 renal; 106% in the experiment with ACHN renal; 86.5% in the experiment with CAKI-1 renal; 118% in the experiment on A498 renal; 8.9% (active) in the experiment on CCRF-CEM leukemia. Besides, the growth in the experiment on MOLT-4 leukemia is 22.3%.

For `CCNCc1ccc(O)c2ncccc12`, the growth in the experiment with HT29 colon was 95.9%; with SNB-75 CNS, 31.1%; in the experiment with SNB-19 CNS, 24.2%; with U251 CNS, 17.7%; in the experiment on PC-3 prostate it was 23.4%; in the experiment on SK-MEL-5 melanoma, 6.19% (active). Further, the growth was 25% in the experiment on UACC-62 melanoma; 31% in the experiment with LOX IMVI melanoma; 65.6% in the experiment on SK-MEL-28 melanoma; 25.1% in the experiment on EKVX NSCLC; 34% in the experiment with SN12C renal; 18.1% with UO-31 renal. The growth was 5.97% (active) in the experiment with TK-10 renal; 22.7% with ACHN renal; 35.3% in the experiment with CAKI-1 renal; 59.5% in the experiment on A498 renal; 27.3% in the experiment with CCRF-CEM leukemia; 29% in the experiment on MOLT-4 leukemia.

The record behind these values is PubChem BioAssay (NCI).
